The values that follow come from PubChem BioAssay (Tox21).

Experiment [1] is described as follows: Nuclear factor erythroid 2-related factor 2/antioxidant responsive element (Nrf2/ARE) small molecule agonists: luciferase reporter gene qHTS assay in human keratinocytes (AID 1919969). Also: nearly all actives have a fitted effect of over 35% in size. Background: A reporter such as luciferase makes a cellular process visible.
The target in experiment [2] is Gonadotropin-releasing hormone receptor (Homo sapiens) (UniProt P30968). Kind of experiment: Human gonadotropin-releasing hormone receptor (GnRHR) small molecule agonists, calcium flux assay in GnRHR-HEK293 cells (AID 1920063). Also: nearly all actives have a fitted effect of over 35% in size. The method in brief: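 Intracellular calcium rise is the read-out: engineered human GnRHR HEK293 cells, dye-loaded, are exposed to DMSO-dissolved compounds and fluorescence at Ex/Em 480/540 is tracked for 3 min.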
Gonadotropin-releasing hormone receptor (Homo sapiens), sequence (P30968 whole entry, looked up): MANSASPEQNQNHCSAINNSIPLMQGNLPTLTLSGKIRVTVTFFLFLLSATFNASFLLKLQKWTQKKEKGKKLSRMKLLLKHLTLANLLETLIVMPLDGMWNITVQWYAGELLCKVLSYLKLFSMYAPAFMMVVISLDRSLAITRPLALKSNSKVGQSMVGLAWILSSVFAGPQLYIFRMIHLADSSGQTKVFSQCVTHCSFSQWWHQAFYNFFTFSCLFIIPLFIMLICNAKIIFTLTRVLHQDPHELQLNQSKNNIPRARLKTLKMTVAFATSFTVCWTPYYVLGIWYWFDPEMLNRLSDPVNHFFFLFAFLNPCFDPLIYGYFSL
Background: Calcium flux is commonly read through the fluorescence of an indicator in the cells.

The nature of experiment [3]: G protein-coupled receptor (GPCR) small molecule agonists, calcium flux assay: HEK293 wild type cell line counter screen (AID 1920065). The procedure, abridged: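 Fluorescence intensity signals activation. After overnight (18 h) culture and a 1 h calcium dye load at 37 C, compounds are added by pin tool and the plate read at 480/540 nm for 3 min in 1 s steps.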
Experiment [4] is described as follows: p53 small molecule agonists, cell-based qHTS assay with human liver microsomes (AID 1963577). The procedure, abridged: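 Cells carrying a p53-responsive bla reporter were rested 5 h (37 C, 5% CO2) before compound transfer. Human liver microsomes plus NADPH, 0.5 mg/mL final apiece, supplied metabolism during the 16 h 37 C exposure.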
Background: In qHTS, concentration-response curves come from the screen itself.

Experiment [5] is described as follows: p53 small molecule agonists, cell-based qHTS assay with rat liver microsomes (AID 1963578). The procedure, abridged:
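Fluorescence from a beta-lactamase reporter under a p53 response element was measured after cells had been incubated 16 h at 37 C with test compound and rat liver microsomes plus NADPH (0.5 mg/mL final each).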

A short description of experiment [6]: p53 small molecule agonists, cell-based qHTS assay with human liver microsomes: qHTS cell viability counter screen (AID 1963579). Also: nearly all actives have a fitted effect of over 45% in size. The method in brief:
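Seed p53RE-bla cells at 4,000 per well; incubate 5 h at 37 C; add compound, human liver microsomes and NADPH; incubate 16 h at 37 C; add CellTiter-Glo; after 30 min at room temperature, read luminescence.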

Experiment [7] in a line: p53 small molecule agonists, cell-based qHTS assay with rat liver microsomes: qHTS cell viability counter screen (AID 1963580). Also: nearly all actives have a fitted effect of over 45% in size. The procedure, abridged: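 Luminescent ATP readout (CellTiter-Glo, 30 min at room temperature) reports viability of p53RE-bla HCT-116 cells after 16 h at 37 C with test compounds under metabolic activation by rat liver microsomes and NADPH at 0.5 mg/mL final each.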

The nature of experiment [8]: p53 small molecule agonists, cell-based qHTS assay: qHTS cell viability counter screen (AID 1963581). Also: nearly all actives have a fitted effect of over 45% in size. The method in brief:
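Luminescence from CellTiter-Glo, reflecting ATP content, serves as the cytotoxicity measure; it is taken after the 2 h reporter substrate step in HCT-116 p53RE-bla cells dosed for 16 h at 37 C.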

A short description of experiment [9]: p53 small molecule agonists, cell-based qHTS assay (AID 1963582; active = well fitted activation curve with a large enough effect in the signal ratio in the repeat runs, not every such curve was filed as active; the % refers to the signal ratio). The procedure, abridged: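 After plating, p53RE-bla cells sat 5 h in the incubator; compounds or DMSO vehicle were pinned in; a 16 h incubation at 37 C followed; FRET substrate was added and, 2 h later at RT, fluorescence was measured.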
Experiment [10] concerns the target 5-hydroxytryptamine receptor 2A (Homo sapiens) (UniProt P28223). As to the kind of experiment: 5-hydroxytryptamine receptor 2A (HTR2A) small molecule antagonists, cell-based qHTS assay (AID 1963586). Also: nearly all actives have a fitted effect of over 45% in size. The procedure, abridged: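 CHO cells stably expressing human HTR2A were plated for 18 h at 37 C, then loaded with calcium dye for 1 h. Compounds were preincubated 5 min at room temperature before DOI (4 nM solution) was added. Kinetic fluorescence was read for 3 min.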

Experiment [11] is described as follows: cAMP Responsive Elements (CRE) small molecule agonists, cell-based qHTS assay (AID 1963590). The method in brief: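 Compound exposure lasted 3 h at 37 C/5% CO2 in CRE-bla HEK 293T cells grown in assay medium with 10% dialyzed FBS and 25 mM HEPES. Reporter signal came from LiveBLAzer B/G FRET substrate, 2 h, room temperature.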
The nature of experiment [12]: cAMP Responsive Elements (CRE) small molecule antagonists, cell-based qHTS assay (AID 1963591; active = well fitted inhibition curve with a large enough effect in the signal ratio in the repeat runs, not every such curve was filed as active; the % refers to the signal ratio). The method in brief:
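Stimulation used NKH477 at a final 0.25 uM for 3 h in compound-treated CRE-bla HEK293T cells, seeded 18 h beforehand. Reporter activity was measured with LiveBLAzer B/G FRET substrate after 2 h at room temperature.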

In experiment [13] the target is Beta-2 adrenergic receptor (Homo sapiens) (UniProt P07550). As to the kind of experiment: Adrenergic beta2 receptor (ADRB2) small molecule antagonists, cell-based qHTS assay (AID 1963592). Also: series mostly up to about 92 µM; nearly all actives have a fitted effect of over 50% in size. The method in brief:
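Assay format: CHO-ADRB2 cells, 18-20hr seeding at 37C/5% CO2, then compound plus 1nM isoproterenol agonist mix for 0.5hr RT. Homogeneous time-resolved fluorescence cAMP detection after 1hr, expressed as 665/615 nm ratio.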

Experiment [14] has as its target D(2) dopamine receptor (Homo sapiens) (UniProt P14416). As to the kind of experiment: Dopamine D2 receptor (DRD2) small molecule agonists, cell-based qHTS assay (AID 1963594). Also: nearly all actives have a fitted effect of over 35% in size. The method in brief: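 HEK293 cells stably expressing DRD2 were cultured 24 h at 37 C, then given Ro20-1724 (0.1 mM final) and compounds for 10 min at room temperature. NKH477 (200nM) was then added for 30 min. cAMP was read by HTRF.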

Experiment [15] has the same target. As to the kind of experiment: Dopamine D2 receptor (DRD2) small molecule antagonists, cell-based qHTS assay (AID 1963595; active = well fitted inhibition curve with a large enough effect in the signal ratio in the repeat runs, with a control signal flat; the % refers to the signal ratio). The procedure, abridged: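 Antagonism was scored as restored cAMP in HEK293-DRD2 cells. These cells were stimulated with 200 nM NKH477 and 12 nM quinpirole for 30 min at room temperature, in the presence of 0.1 mM Ro20-1724.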
Experiment [16] deals with KiSS-1 receptor (Homo sapiens) (UniProt Q969F8). Kind of experiment: Human kisspeptin (KISS1R) small molecule agonists, calcium flux assay in KISS1R-HEK293 cells (AID 1920064; active = well fitted activation curve with a large enough effect in the repeat runs). The procedure, abridged: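 Concentration-response testing used 15 concentrations in triplicate on human KISS1R-expressing HEK293 cells. Calcium-dependent fluorescence (Ex/Em 480/540) was followed kinetically for 3 min after compound transfer.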
KiSS-1 receptor (Homo sapiens), sequence (Q969F8 whole entry, looked up): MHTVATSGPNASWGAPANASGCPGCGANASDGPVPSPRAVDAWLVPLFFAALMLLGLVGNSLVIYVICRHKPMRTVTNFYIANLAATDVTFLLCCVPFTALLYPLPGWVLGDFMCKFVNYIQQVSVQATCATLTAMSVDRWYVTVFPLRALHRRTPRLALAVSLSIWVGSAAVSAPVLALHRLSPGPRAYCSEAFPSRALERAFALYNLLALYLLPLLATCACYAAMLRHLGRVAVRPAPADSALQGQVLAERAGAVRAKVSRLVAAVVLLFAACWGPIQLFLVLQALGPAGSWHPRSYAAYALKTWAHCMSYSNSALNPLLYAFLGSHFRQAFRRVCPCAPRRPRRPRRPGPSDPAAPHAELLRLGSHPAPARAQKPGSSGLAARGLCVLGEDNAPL

Experiment [17] has as its target 5-hydroxytryptamine receptor 2A (Homo sapiens) (UniProt P28223). As to the kind of experiment: 5-hydroxytryptamine receptor 2A (HTR2A) small molecule agonists, cell-based qHTS assay (AID 1963587). Also: nearly all actives have a fitted effect of over 30% in size. Also: potency is read from the fitted curve at half-maximal effect. The procedure, abridged: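 HTR2A-CHO cells, plated 18 h at 37 C/5% CO2, dye-loaded 1 h at 37 C; compounds in DMSO added by pin tool (agonist mode). Intracellular calcium flux read as kinetic fluorescence on FDSS over 2 min at 1 s intervals.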

The target in experiment [18] is Muscarinic acetylcholine receptor M1 (Homo sapiens) (UniProt P11229). As to the kind of experiment: Cholinergic receptor muscarinic 1 (CHRM1) small molecule antagonists, cell-based qHTS assay (AID 1963588). Also: nearly all actives have a fitted effect of over 40% in size. The method in brief: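 Compounds were tested at 15 concentrations in three independent runs. Dye-loaded CHRM1-CHO cells were exposed 5 min at room temperature before stimulation by acetylcholine added at 50nM. Intracellular calcium was read kinetically on FDSS for 3 min.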
Muscarinic acetylcholine receptor M1 (Homo sapiens), sequence (P11229 whole entry, looked up): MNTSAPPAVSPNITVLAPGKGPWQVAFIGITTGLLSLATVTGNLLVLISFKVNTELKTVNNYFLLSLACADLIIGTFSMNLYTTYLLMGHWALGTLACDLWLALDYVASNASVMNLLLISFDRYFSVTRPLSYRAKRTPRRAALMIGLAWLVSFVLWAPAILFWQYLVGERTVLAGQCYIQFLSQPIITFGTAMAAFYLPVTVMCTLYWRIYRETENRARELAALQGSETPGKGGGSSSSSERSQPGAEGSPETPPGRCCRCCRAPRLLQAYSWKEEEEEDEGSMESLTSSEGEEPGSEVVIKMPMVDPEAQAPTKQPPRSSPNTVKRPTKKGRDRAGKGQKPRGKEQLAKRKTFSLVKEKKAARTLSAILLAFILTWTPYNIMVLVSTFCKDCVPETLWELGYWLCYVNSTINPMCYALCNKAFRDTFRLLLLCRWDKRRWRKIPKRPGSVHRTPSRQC

The target is the same in experiment [19]. Kind of experiment: Cholinergic receptor muscarinic 1 (CHRM1) small molecule agonists, cell-based qHTS assay (AID 1963589). Also: nearly all actives have a fitted effect of over 35% in size. The procedure, abridged:
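Fluorescent calcium dye reports M1 activation in stably transfected CHO cells. Compounds, 15 concentrations, added after 1 h dye loading at 37 C; kinetic reading at 1 sec intervals.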

Experiment [20] addresses Beta-2 adrenergic receptor (Homo sapiens) (UniProt P07550). Kind of experiment: Adrenergic beta2 receptor (ADRB2) small molecule agonists, cell-based qHTS assay (AID 1963593).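 Also: CHO cells stably overexpressing human ADRB2.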 The method in brief:
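CHO cells stably over-expressing ADRB2 were plated overnight at 37C, then dosed with compounds plus a stimulation mix containing 100uM IBMX and 25uM Ro-20-1724 for 0.5hr at room temperature. cAMP was measured by HTRF competition, 1hr.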

A number with no mark means an inactive call. Inconclusive results are not listed. Calls of active or inactive are those of the source. Unless noted, calls follow the shape of the full dose curve.
% is scaled to controls: 0 for no effect and ±100 for the full control effect.

D(2) dopamine receptor (Homo sapiens), sequence (P14416 whole entry, looked up): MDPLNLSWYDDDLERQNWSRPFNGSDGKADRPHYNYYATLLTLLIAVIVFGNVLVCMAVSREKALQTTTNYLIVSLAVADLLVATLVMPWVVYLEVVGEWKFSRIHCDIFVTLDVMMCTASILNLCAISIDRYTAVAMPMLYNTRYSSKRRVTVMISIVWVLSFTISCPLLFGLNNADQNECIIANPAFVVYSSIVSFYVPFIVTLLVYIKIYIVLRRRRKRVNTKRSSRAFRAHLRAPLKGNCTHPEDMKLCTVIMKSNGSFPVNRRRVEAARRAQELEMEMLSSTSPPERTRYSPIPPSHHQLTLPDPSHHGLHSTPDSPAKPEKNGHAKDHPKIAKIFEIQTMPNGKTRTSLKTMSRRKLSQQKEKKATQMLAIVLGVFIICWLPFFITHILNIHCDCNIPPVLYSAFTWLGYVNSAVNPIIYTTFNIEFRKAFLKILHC
Beta-2 adrenergic receptor (Homo sapiens), sequence (P07550 whole entry, looked up): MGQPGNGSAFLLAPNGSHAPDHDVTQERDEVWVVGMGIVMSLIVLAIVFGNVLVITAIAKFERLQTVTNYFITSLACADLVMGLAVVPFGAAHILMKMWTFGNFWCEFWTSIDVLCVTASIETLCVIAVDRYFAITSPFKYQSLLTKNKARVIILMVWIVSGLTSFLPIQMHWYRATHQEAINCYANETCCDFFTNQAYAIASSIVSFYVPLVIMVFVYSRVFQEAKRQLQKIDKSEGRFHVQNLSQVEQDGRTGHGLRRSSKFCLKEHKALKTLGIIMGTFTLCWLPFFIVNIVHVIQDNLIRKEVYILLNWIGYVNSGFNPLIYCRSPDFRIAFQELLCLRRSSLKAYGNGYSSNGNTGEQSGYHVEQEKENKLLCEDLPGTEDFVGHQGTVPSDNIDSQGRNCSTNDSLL
5-hydroxytryptamine receptor 2A (Homo sapiens), sequence (P28223 whole entry, looked up): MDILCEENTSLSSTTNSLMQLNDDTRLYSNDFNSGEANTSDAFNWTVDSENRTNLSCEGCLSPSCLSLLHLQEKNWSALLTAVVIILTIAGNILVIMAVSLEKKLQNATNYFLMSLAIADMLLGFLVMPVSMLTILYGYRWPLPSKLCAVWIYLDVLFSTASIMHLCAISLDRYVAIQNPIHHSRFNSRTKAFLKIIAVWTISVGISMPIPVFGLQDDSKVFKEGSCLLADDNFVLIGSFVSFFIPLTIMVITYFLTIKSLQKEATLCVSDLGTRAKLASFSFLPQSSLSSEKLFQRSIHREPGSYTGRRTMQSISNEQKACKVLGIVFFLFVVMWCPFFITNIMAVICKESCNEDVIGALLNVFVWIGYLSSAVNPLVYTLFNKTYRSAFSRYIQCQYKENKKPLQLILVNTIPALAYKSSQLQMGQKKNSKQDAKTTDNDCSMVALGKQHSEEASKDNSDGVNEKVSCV

On to `C=C(C)C(=O)OCCCCCCCCCCOC(=O)C(=C)C`, for which the Potency entry in experiment [1], in [2], in experiment [4], in experiment [5], in [6] and in [7] was “inactive” throughout. For the same compound, the Potency result in [8], in experiment [9], in experiment [10], in experiment [11], in [12] and in experiment [13] was “inactive” in each case. In addition, the Potency result in experiment [14] and in experiment [15] was “inactive” throughout. Besides, the result in experiment [3] was inactive.

For `O=C(NCCc1c[nH]c2ccccc12)c1cccnc1`, the Potency entry in experiment [2], in [4], in experiment [5], in experiment [6], in experiment [7] and in experiment [8] was “inactive” in each case. Further, the Potency result in [9], in [18], in experiment [19], in experiment [11], in experiment [12] and in experiment [13] was “inactive” throughout. The Potency entry in [20] and in experiment [15] was “inactive” in each case. The result in experiment [16] and in [3] was inactive. Moreover, in experiment [17], the Potency was 3.01 µM (active).

`Nc1cc(S(=O)(=O)O)ccc1O`: the Potency result in [1], in experiment [2], in [4], in experiment [5], in [6] and in experiment [7] was “inactive” in each case. The Potency result in experiment [8], in [9], in [10], in experiment [17], in experiment [18] and in experiment [19] was “inactive” in each case. In addition, the Potency result in experiment [11], in experiment [12], in [13], in [14] and in [15] was “inactive” throughout. In experiment [16], the result was inactive.

Regarding `CC(=O)OC1CCC(C(C)(C)C)CC1` (stereo unspecified), the Potency result in experiment [1], in experiment [2], in [4], in experiment [5], in [7] and in experiment [9] was “inactive” throughout. Besides, the Potency result in experiment [10], in [17], in experiment [18], in experiment [19], in [11] and in experiment [12] was “inactive” each time. Also, the Potency result in [13], in experiment [20], in experiment [14] and in [15] was “inactive” throughout. Besides, the outcome in [3] was inactive.

`C/C=C(\C)C(=O)OCC/C=C\CC`: the Potency entry in experiment [2], in experiment [4], in experiment [5], in [6], in [7] and in [8] was “inactive” throughout. Also, the Potency entry in [9], in experiment [17], in [18], in experiment [19], in experiment [11] and in experiment [12] was “inactive” throughout. The Potency result in experiment [13], in experiment [14] and in [15] was “inactive” in each case. Moreover, the result in experiment [16] and in experiment [3] was inactive.

On to `N[C@@H](COP(=O)(O)O)C(=O)O`, for which the activity, positive = activation in [1] was 0.218% [at 19 µM]. The activation in experiment [16] is 0.255% [at 15.8 µM]; in [3], -0.0564% [at 11.8 µM]; in experiment [4], -0.646% [at 13.5 µM]; in [5], -0.0703% [at 13.6 µM]; in experiment [9], 1.58% [at 13.5 µM]; in experiment [17], -9.17% [at 15.9 µM]. In addition, the activation in experiment [19] is 11.1% [at 15.8 µM]; in [11] it was -0.511% [at 19 µM]; in [14] it was -3.09% [at 19 µM]. Also, the activity change, negative = cytotoxicity in [6] was -1.17% [at 13.5 µM]; in experiment [7], 4.54% [at 13.5 µM]. The results for the activity, negative = inhibition in experiment [10] and in experiment [18] were -2.49% [at 12.7 µM] and 5.54% [at 12.6 µM], respectively. The activity change, negative = inhibition was -18.4% [at 18.9 µM] in experiment [12], 3.41% [at 19 µM] in experiment [13] and -1.71% [at 18.9 µM] in [15].

As to `CN=C(N)NC(=O)Nc1c(C)cccc1C`, the Potency entry in experiment [1], in experiment [4], in experiment [6], in experiment [7], in experiment [8] and in experiment [9] was “inactive” throughout. Moreover, the Potency entry in [18], in [19], in experiment [11], in [12], in [13] and in experiment [14] was “inactive” throughout. The Potency result in experiment [15] is “inactive”. In addition, in [16], the outcome was inactive. In addition, in experiment [17], the Potency is 6.74 µM (active).

In the case of `COc1ccc(CN(CCN(C)C)c2ncccn2)cc1`, the Potency entry in [1], in experiment [4], in experiment [5], in experiment [9], in experiment [10] and in experiment [17] was “inactive” each time. Besides, the Potency entry in experiment [18], in [19], in experiment [11], in [12], in [13] and in [14] was “inactive” in each case. For the same compound, in experiment [15], the Potency entry was “inactive”. For the same compound, the outcome in experiment [16] and in [3] was inactive.
